Shown are actives, neighbours in structure and some others; about 28% of the full set was active somewhere.
CYP2C9 inh = blockers of cytochrome P450 2C9 activity – biochemical, luminescence, ADME assay, primary screen. P11712. CYP2C9 Supersomes, luciferin-H conversion. inhibition, % at 5 µM. 20% of 96,000 active. AID 777, 2007;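 active means blocking of liver enzyme CYP2C9 beyond about 50% at 5 µM, limit read from the data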
Target sequence (P11712 whole entry, looked up): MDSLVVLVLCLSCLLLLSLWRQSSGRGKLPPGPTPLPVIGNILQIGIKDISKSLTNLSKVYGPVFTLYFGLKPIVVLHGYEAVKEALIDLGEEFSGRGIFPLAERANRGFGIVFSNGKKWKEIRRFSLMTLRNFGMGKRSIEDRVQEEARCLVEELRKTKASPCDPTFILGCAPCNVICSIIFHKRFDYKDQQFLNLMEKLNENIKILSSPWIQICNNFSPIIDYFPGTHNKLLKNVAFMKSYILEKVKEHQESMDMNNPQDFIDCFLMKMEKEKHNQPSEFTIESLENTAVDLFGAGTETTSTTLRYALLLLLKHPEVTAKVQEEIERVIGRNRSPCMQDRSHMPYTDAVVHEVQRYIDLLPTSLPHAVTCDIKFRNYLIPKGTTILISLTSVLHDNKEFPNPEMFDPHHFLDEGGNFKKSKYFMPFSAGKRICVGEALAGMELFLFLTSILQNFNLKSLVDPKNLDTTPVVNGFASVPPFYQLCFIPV
CYP2C19 inh = blockers of cytochrome P450 2C19 activity – biochemical, luminescence, ADME assay, primary screen | inhibition, % at 5 µM | CYP2C19 Supersomes, luciferin-H EGE luminescence, 30 min | AID 778, 2007 | 21% of 96,000 active | P33261;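 active means CYP2C19 inhibition above a set limit at 5 µM in the primary screen, cut at about 50% in these data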
CYP2C9 act = human CYP2C9 activators, primary screen, biochemical, luminescence; Cytochrome P450 2C9 (Homo sapiens), P11712; recombinant CYP2C9, luciferin-H conversion; stronger effect = higher value; factor 1 = untreated enzyme, 0 = blocked; activation factor at 5 µM; 1.4% of 96,000 active;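 active means activation factor of 2 or more for CYP2C9 at a 5 µM dose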
CYP2C19 activ = human CYP2C19 activators, primary screen, biochemical, luminescence; activation factor at 5 µM; Cytochrome P450 2C19 (Homo sapiens), P33261; 96,000 tested, under 10 active; recombinant CYP2C19, luciferin-H EGE luminescence; stronger effect = higher value; 0 = fully inhibited enzyme, 1 = untreated enzyme;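 active means activation factor of at least 2 at 5 µM in the primary screen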
Mac1 fbg inh = inhibitors of CD11b/CD18 adhesion to fibrinogen, primary screen, K562 cells, luminescence; inhibition, % at 10 µM; 0.54% of 93,000 active; Integrin beta-2 (Homo sapiens) + Integrin alpha-M (Homo sapiens), P05107+P11215; ATPlite luminescence; Mn2+ added to activate the integrin;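 active means primary inhibition of 50% or more at 10 µM, then 40% or more on retest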
Mac1 fbg enh = enhancers of CD11b/CD18 adhesion to fibrinogen, primary screen, K562 cells, luminescence; ATPlite luminescence; activation, % at 10 µM; 0.07% of 93,000 active; Integrin beta-2 (Homo sapiens) + Integrin alpha-M (Homo sapiens), P05107+P11215; AID 1499, 2009;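 active means 10 µM primary screen giving 50% or more activity, confirmed by 40% or more on retest at that dose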
Each line names hits and unclear results; the compound was inactive in the other large screens.

Cc1ccc(NC(=O)CS(=O)CC(=O)NCCCc2ccccc2)cc1Cl (stereo not given)	none (no result: Mac1 fbg inh, Mac1 fbg enh)
CC(=O)c1cccc(NC(=O)CN(C2CCCCC2)S(C)(=O)=O)c1	none
CN1CCN(C/C(=C2/N=C(c3ccccc3)OC2=O)N(C)C)CC1	none
CCC(CO)Nc1ncnc2c1cnn2-c1ccc(OC)cc1 (stereo not given)	none
CCc1ccccc1N(C(=O)Cn1nnc2ccccc21)C(C(=O)NCCOC)c1ccco1 (stereo not given)	CYP2C9 inh 56.0, CYP2C19 inh 61.3
Cc1cc(NC(=O)c2cc(-c3ccc(C)s3)nc3ccccc23)no1	CYP2C9 inh 86, CYP2C19 inh 67
Cc1ccc(Nc2ncccc2C(=O)NCc2cccs2)c(C)c1	none (no result: Mac1 fbg inh, Mac1 fbg enh)
O=C1CC(N2CCN(c3ccccc3)CC2)C(=O)N1CCc1ccccc1 (stereo not given)	none
COc1ccc(N(C(C)C(=O)NCc2ccco2)S(C)(=O)=O)cc1 (stereo not given)	none
CCCCNC(=O)CSc1nc2ccccc2c(=O)n1CC1COc2ccccc2O1 (stereo not given)	CYP2C19 inh 70
CC(C)(C)C(=O)[C@@H]1[C@@H]2C(=O)N(Cc3ccccc3)C(=O)[C@@H]2[C@H]2c3ccccc3C=CN12	CYP2C9 inh 75, CYP2C19 inh 74
Cn1nc(C(=O)Nc2nc3ccccc3[nH]2)c2ccccc2c1=O	none (no result: CYP2C9 inh, CYP2C19 inh, CYP2C9 act, CYP2C19 activ)
N#Cc1ccc(CSc2nnc(COc3ccccc3)n2-c2ccccc2)cc1	CYP2C9 inh 66.7, CYP2C19 inh 76.3
Cc1cc(OC2CCCCC2)nc(-c2ccccc2O)n1	none
O=c1cc(CN2CCN(c3ccccc3)CC2)c2c(ccc3ccccc32)o1	none
Cc1cc(NC(=O)c2ccc3c(c2)C(=O)N(C2CCCCC2)C3=O)no1	none
Cc1ccc(OCc2nc(-c3ccc(Cl)cc3)n[nH]2)cc1	CYP2C9 inh 94, CYP2C19 inh 95
CC(NC(=O)CCCCCCN1C(=O)c2ccccc2C1=O)c1ccc2c(c1)CCCC2 (stereo not given)	none (no result: CYP2C9 inh, CYP2C19 inh, CYP2C9 act, CYP2C19 activ)
CC(NCc1ccco1)C(=O)N1CCc2ccccc2C1 (stereo not given)	none
Fc1ccc(-n2c(Cc3ccccc3)nnc2SCc2nc(-c3cccs3)no2)cc1	CYP2C9 inh 74 (no result: Mac1 fbg inh, Mac1 fbg enh)
Cc1nc(OCC(=O)c2ccc(Cl)cc2)c(C#N)c2c1COC(C)(C)C2	CYP2C19 inh 52
Cc1ccc(S(=O)(=O)NC2=NCCC2)cc1	none
O=C(NCC(c1cccs1)N1CCOCC1)c1ccc(Br)o1 (stereo not given)	none
COc1ccc(-c2noc(COc3ccc4c(c3)OCO4)n2)cc1OC	none
COc1cc(NS(=O)(=O)c2ccc(F)cc2)c(C(=O)O)cc1OC	CYP2C9 inh 56
CCN(CC)S(=O)(=O)c1ccc(N2CCN(S(=O)(=O)c3ccc4c(c3)OCCO4)CC2)nc1	none
O=C(NCCN1CCN(C(=O)c2cccs2)CC1)c1cccs1	none
COCCSc1ccccc1C(=O)N1CCOCC1	none
COc1ccc(-c2nn(-c3ccccc3)cc2C(=O)Nc2nccs2)cc1	CYP2C9 inh 52
O=S(=O)(c1ccc(Cl)s1)N1CCN(Cc2ccccc2)CC1	CYP2C9 inh 61, CYP2C19 inh 84
Cn1cccc1CNC(=O)Nc1ccccc1	CYP2C19 inh 75.3
Cc1ccccc1S(=O)(=O)Cc1ccc(C(=O)N2CCN(c3ncccn3)CC2)o1	CYP2C9 inh 84.1, CYP2C19 inh 92.4
CCOC(=O)Nc1nnc(CCc2ccccc2)s1	CYP2C9 inh 62
CCn1c2ccccc2c2cc(C3C(C#N)=C(N)OC4=C3C(=O)CC(C)(C)C4)ccc21 (stereo not given)	CYP2C9 inh 57
COc1ccccc1C(=O)O/N=C(/C)c1ccc(N2C(=O)C3CCCCC3C2=O)cc1 (stereo not given)	CYP2C19 inh 54, CYP2C9 act 3.3
Cc1nc2ccc(NC(=O)c3ccc(Cl)c(NC(=O)c4cccs4)c3)cc2s1	CYP2C9 inh 54
O=C(Nc1ccc2c(c1)OCCO2)c1ccc(Br)c(S(=O)(=O)N2CCOCC2)c1	CYP2C9 inh 53, CYP2C19 inh 82
COc1ccc(Cc2nnn(CC(=O)O)n2)cc1	none
Cc1ccc([N+](=O)[O-])cc1NC(=O)c1ccc(C(C)(C)C)cc1	none (no result: Mac1 fbg inh, Mac1 fbg enh)
CN1C(=O)CC(n2c(CO)nc3ccccc32)C1=O (stereo not given)	none
CCOC(=O)c1c(-c2ccc(C)cc2)csc1NC(=O)CCN1CCOCC1	none (no result: CYP2C9 inh, CYP2C19 inh, CYP2C9 act, CYP2C19 activ)
CC(C)(C)NC(=O)Cn1c(SCC(=O)NCc2cccs2)nc2ccccc21	none
Cc1onc(-c2c(F)cccc2Cl)c1C(=O)Nc1ccc(S(=O)(=O)Nc2ncccn2)cc1	none
Cc1ccc(O)c(CC(C)C)n1	none
O/N=C(/CN(O)/C=C1/C=CC=N1)c1cccs1	none
O=C(c1ccc2c(c1)OCO2)N(CC1CCCO1)C1(C(=O)NC2CCCC2)CCCCC1 (stereo not given)	CYP2C9 inh 55, CYP2C19 inh 51
CCCCn1c(SCC(N)=O)nc2c(sc3ccccc32)c1=O	none
COc1ccc(OC)c(S(=O)(=O)Nc2ccc(Oc3ccccc3)cc2)c1	CYP2C9 inh 82, CYP2C19 inh 97
O=C(CSc1nnc(SCC(=O)NCc2ccc3c(c2)OCO3)s1)NCc1ccc2c(c1)OCO2	none
Nc1nc(CN2CCN(c3ccc(F)cc3)CC2)nc(N2CCCc3ccccc32)n1	CYP2C9 inh 53, CYP2C19 inh 60
Cc1ccc(S(=O)(=O)n2nc(-c3ccc(Cl)cc3)nc2NCc2ccco2)cc1	CYP2C19 inh 68
CN(CCCNC(=O)Cn1cc2c(n1)CCCC2)C1CCCCC1	none
O=C(CNS(=O)(=O)c1ccc(Br)s1)Nc1ccc2c(c1)OCCO2	CYP2C9 inh 75
COc1cccc(NC(=O)CSc2nnc(Cc3cccn3C)n2-c2ccc(F)cc2)c1	CYP2C9 inh 84
CCOc1ccc(NC(=O)CCN2CCN(S(=O)(=O)c3cc(Cl)ccc3OC)CC2)cc1	CYP2C9 inh 68, CYP2C19 inh 96
CNc1cnn(-c2ccc(C)cc2)c(=O)c1Cl	none (no result: Mac1 fbg inh, Mac1 fbg enh)
CCOC(=O)CNC(=O)CSc1nnc(Cn2cnc3ccccc32)n1C	none
